According to PubChem BioAssay (Tox21):
Results filed as inconclusive are left out. Entries that show only a call come without a potency. The source made the active and inactive calls. The call rests on the fitted dose curve; in most records, active means well fitted cell-killing curve with a large enough effect in the repeat runs; inconclusive means weak or mixed curves, or effect the other way; inactive means flat fitted curve, though single readings scatter.

Experiment: Caspase-3/7 induction in HepG2 cells by small molecules, qHTS cell viability counter screen (AID 1346981); further: nearly all actives have a fitted effect of over 30% in size
Conditions: CellTiter-Fluor fluorescence, 17 h; series mostly up to 92.4 µM
Text: U.S. Tox21 Program National Center for Advancing Translational Sciences [NCATS] NIH Chemical Genomics Center [NCGC] U.S. Environmental Protection Agency [EPA] National Institutes of Environmental Health Sciences [NIEHS] National Toxicology Program [NTP] U.S. Food and Drug Administration [FDA] Tox21 Assay Overview: Apoptosis is a process of programmed cell death and plays a central role in the development of multicellular organisms. It is a highly regulated process and induces cell death by activating caspases, which are the members of cysteine aspartic acid-specific protease (caspase) family. Caspases involved in apoptosis are classified by their mechanism of action as initiator caspases (caspase-2, -8, -9 and -10) and executioner caspases (caspase-3, -6, and -7). Inhibition of apoptosis results in number of cancers, autoimmune diseases, inflammatory diseases and viral infection. To identify small molecule compounds that induce apoptosis, a homogeneous, luminescent Caspase-Glo 3/7 assay was used. Wild type HepG2 cells were used to screen Tox21 libraries for identifying caspase-3/7 activity inducers. Also cytotoxicity of the compounds was tested in parallel by measuring the cell viability using CellTiter-Fluor assay system in the same wells.
Tox21 Assay Protocol Summary: HepG2 cells were dispensed at 2,000 per well in 5uL of culture medium into white solid bottom 1536-well plates (Corning Life Sciences, Corning, NY) using a Multidrop Combi (Thermo Scientific, Waltham, MA) dispenser. The assay plates were incubated at 37 C and 5% CO2 for 5hr, and then 23nL of compounds dissolved in DMSO and positive control were transferred using a Pintool station ([…], San Diego, CA). The assay plates were incubated at 37C and 5% CO2 for 17hr. For cytotoxicity read, after 16hr incubation at 37C, 1uL CellTiter-Fluor reagent (Promega Corporation, Madison, WI) was added to each well of the assay plates using Flying Reagent Dispenser (FRD, Aurora Discovery, San Diego, CA). After 1hr incubation at 37C and 5% CO2, the fluorescence signal was quantified using a ViewLux plate reader (PerkinElmer, Shelton, CT).
Potency means the concentration at half of the fitted maximal effect.

| Compound | Potency |
| --- | --- |
| CC[C@H](c1ccc(O)cc1)[C@@H](CC)c1ccc(O)cc1 | inactive |
| CCC1OCC(COc2ccc(Oc3ccccc3)cc2)O1 (stereo not given) | inactive |
| CCc1oc2ccccc2c1C(=O)c1cc(Br)c(O)c(Br)c1 | inactive |
| CCCCCOc1ccccc1/C(=C\SC)n1ccnc1 | inactive |
| COc1cccc(N)c1 | inactive |
| CCCCCCCCS(=O)C(C)Cc1ccc2c(c1)OCO2 (stereo not given) | 69.9 µM (active) |
| O=C1C=CC(=O)N1c1ccc(Cc2ccc(N3C(=O)C=CC3=O)cc2)cc1 | 68.6 µM (active) |
| CC1=NC(C)OC1C (stereo not given) | inactive |
| CCCCc1oc2ccc(NS(C)(=O)=O)cc2c1C(=O)c1ccc(OCCCN(CCCC)CCCC)cc1 | 26.6 µM (active) |
| CSc1ccc(/C=C2/C(C)=C(CC(=O)O)c3cc(F)ccc32)cc1 | inactive |
| CSc1ccc(C(=O)c2[nH]c(=O)[nH]c2C)cc1 | inactive |
| CCCCCCCC[P+](CCCCCCCC)(CCCCCCCC)CCCCCCCC | 13.6 µM (active) |
| CCN1/C(=C/C=C/c2sc3ccccc3[n+]2CC)Sc2ccccc21 | 10.3 µM (active) |
| O=c1[nH]cnc2nc[nH]c12 | inactive |
| CCCCCCCC[N+](CCCCCCCC)(CCCCCCCC)CCCCCCCC | 21.6 µM (active) |
| CC1=C(C(=O)OC(C)C)C(c2cccc([N+](=O)[O-])c2)C(C(=O)OC2CN(C(c3ccccc3)c3ccccc3)C2)=C(N)N1 (stereo not given) | 33.5 µM (active) |
| Oc1ccc(C2(c3ccc(O)cc3)CC3CC2C2CCCC32)cc1 (stereo not given) | 52.3 µM (active) |
| Clc1ccc(C(Cn2ccnc2)OCc2ccc(Sc3ccccc3)cc2)c(Cl)c1 (stereo not given) | inactive |
| CCCCN1C(=O)[C@@H]([C@H](O)C2CCCCC2)NC(=O)C12CCN(Cc1ccc(Oc3ccc(C(=O)O)cc3)cc1)CC2 | 30.6 µM (active) |
| CO[Si](CCCNc1ccccc1)(OC)OC | inactive |

| Compound | Potency |
| --- | --- |
| CCC(Cl)C(Cl)C(Cl)CC(Cl)C(Cl)C(C)Cl (stereo not given) | inactive |
| CC(=O)OCC(C)OC(C)=O (stereo not given) | inactive |
| O=C(NOCC1CC1)c1ccc(F)c(F)c1Nc1ccc(I)cc1Cl | 26.6 µM (active) |
| COc1ccc(-c2ccc3cc(C(=O)O)ccc3c2)cc1C12CC3CC(CC(C3)C1)C2 | inactive |
| O=C(N/N=C/c1ccccc1O)c1ccncc1 | inactive |
| CCC(N)(CO)CO | inactive |
| COc1ccc(CN2CCN(C(c3ccc(F)cc3)c3ccc(F)cc3)CC2)c(OC)c1OC | 26.6 µM (active) |
| Oc1c(Cl)cc(Cl)c2cccnc12 | inactive |
| OCCN1CCN(CC/C=C2/c3ccccc3Sc3ccc(C(F)(F)F)cc32)CC1 | 33.5 µM (active) |
| CCCCN1CCCC[C@H]1C(=O)Nc1c(C)cccc1C | inactive |
| O=C(Nc1cccc(Cl)c1)OCC#CCCl | 27.3 µM (active) |
| CCOC(=O)O[C@]1(C(=O)OCCl)CC[C@H]2[C@@H]3CCC4=CC(=O)C=C[C@]4(C)[C@H]3[C@@H](O)C[C@@]21C | inactive |
| CCCCCCCCCCC=O | inactive |
| Cc1cccc(CN2CCN(C(c3ccccc3)c3ccc(Cl)cc3)CC2)c1 (stereo not given) | inactive |
| CN(C)c1ccc(C2(c3ccc(N(C)C)cc3)OC(=O)c3cc(N(C)C)ccc32)cc1 | inactive |
| NNC(=O)c1cccc(C(=O)NN)c1 | inactive |
| Cc1cc(CCN2CCN(c3nsc4ccccc34)CC2)cc2c1NC(=O)CC2(C)C | 61.1 µM (active) |
| C[C@H]1[C@H]2CC[C@H]3[C@@H]4CC=C5C[C@@H](N(C)C)CC[C@]5(C)[C@H]4CC[C@]23CN1C | inactive |
| COc1cc(/C=C/C(=O)O[C@H]2CC[C@]34C[C@]35CC[C@]3(C)[C@@H]([C@H](C)CCC=C(C)C)CC[C@@]3(C)[C@@H]5CC[C@H]4C2(C)C)ccc1O | inactive |
| CCOC(=O)O[C@H](C)OC(=O)c1ccc2c(c1)cc(C(=O)NC1CCN(C(C)C)CC1)n2Cc1cc(-c2ccc(Cl)s2)on1 | 50.9 µM (active) |
